TEAD-YAP block: TEAD-YAP interaction inhibition, primary screen, TEAD-YAP interaction inhibitor project, luminescence, HEK-TIYL cells; TEAD-Gal4/YAP UAS-luciferase luminescence; inhibition, % at 9.12 µM; actives 1.4% (n = 640,000); in the data active = inhibition above about 32%;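 note: 0% = median of test compound wells and 100% = reference inhibitor wells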
GPR151 activ: activators of human GPR151, primary screen, cell-based, PathHunter beta-arrestin, luminescence. G-protein coupled receptor 151 (Homo sapiens), Q8TDV0. PathHunter beta-arrestin GPR151 cells. activation, % at 11.2 µM. actives 1% (n = 650,000). AID 1508602, 2020; in the data active = activation above about 4.9%;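 note: 0% = median of compound wells and 100% = cells with positive control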
Target sequence (Q8TDV0 whole entry, looked up): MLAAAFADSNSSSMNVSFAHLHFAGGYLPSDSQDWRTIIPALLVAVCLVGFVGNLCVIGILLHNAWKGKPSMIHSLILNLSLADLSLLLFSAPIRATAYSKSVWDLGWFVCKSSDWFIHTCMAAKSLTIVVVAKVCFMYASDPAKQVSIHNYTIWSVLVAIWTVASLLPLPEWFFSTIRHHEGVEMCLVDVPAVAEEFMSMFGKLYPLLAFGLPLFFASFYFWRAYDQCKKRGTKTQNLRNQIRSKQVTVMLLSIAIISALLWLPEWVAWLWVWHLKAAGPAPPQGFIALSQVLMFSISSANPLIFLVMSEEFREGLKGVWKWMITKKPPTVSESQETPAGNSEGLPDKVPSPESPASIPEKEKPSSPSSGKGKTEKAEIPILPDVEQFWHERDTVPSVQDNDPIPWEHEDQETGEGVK
FBW7 activator: FBW7 E3 ligase activators, primary screen, biochemical, AlphaScreen, human | F-box/WD repeat-containing protein 7 (Homo sapiens), Q969H0 | normalized activity (activation), % at 26.1 µM | actives 0.13% (n = 650,000) | AlphaScreen FBW7–phospho-cyclin E peptide binding, activator screen; in the data active = normalized activity above about 1.9%;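 note: purified mutant Fbw7 with reduced substrate affinity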
MITF inh: MITF inhibitors, primary screen, biochemical, AlphaScreen, human | AlphaScreen MITF homodimerization, bead proximity signal | inhibition, % at 2.6 µM | actives 0.91% (n = 650,000) | AID 1259374, 2018; in the data active = inhibition above about 50%;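 note: 0% = vehicle wells with protein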
Starred values were filed as active, the others as inactive. Hits are enriched below; roughly 3.5% of the tested compounds scored in any of these assays.

SMILES	TEAD-YAP block	GPR151 activ	FBW7 activator	MITF inh
COc1ccc(C2/C(=C(/O)c3ccc(F)cc3)C(=O)C(=O)N2CCCCCC(=O)O)c(OC)c1 (centres undefined)	-10	1	0	-10
COc1ccc(OCC(=O)NNC(=O)COc2cc(C)c(Cl)c(C)c2)cc1	11	1	0	-2
CCN(CC)C(=O)N1c2ccccc2CCc2ccccc21	42*	1	0	-1
c1ccc(-c2ccc(-c3nc4ccccc4s3)cc2)cc1	92*	0	0	-11
CCN(CC)c1ccc(Nc2nc(Nc3ccc(N(CC)CC)cc3)nc(Sc3nc4ccccc4s3)n2)cc1	-6	2	0	8
O=C(NCCCN1CCCC1=O)/C(=C/c1ccco1)NC(=O)c1ccccc1	14	1	0	8
COCCN=CC1=C(O)CC(c2ccccc2)CC1=O (centres undefined)	-2	0	0	4
CCSc1ccccc1C(=O)Nc1cccnc1	5	2	0	12
CCOC(=O)C1=C(C)N=c2s/c(=C\c3ccc(-c4ccc(C)cc4Br)o3)c(=O)n2C1c1ccc2c(c1)OCO2 (centres undefined)	-25	0	0	-8
COc1ccc(C=C(C(=O)Nc2ccccc2OC)C(=O)Nc2ccccc2OC)cc1O	57*	1	0	3
CCOC(=O)c1c(C)oc2c1cc(NS(=O)(=O)c1ccc(OC)cc1)c1ccccc12	51*	0	0	10
CC(C)n1cc(-c2ccc3cnc(Nc4ccc(-n5cnc(N6CCOCC6)n5)cc4)nc3c2Cl)cn1	6	2	0	12
COc1ccc2oc(-c3ccccc3)c(C(=O)O)c2c1	10	-2	0	11
c1cnn(Cc2ccc(Nc3nccc(-c4cncc(N5CCOCC5)c4)n3)cc2)c1	65*	1	0	7
CC(=O)N1CC(C)Sc2cc(S(=O)(=O)N3CCN(Cc4ccccc4)CC3)ccc21 (centres undefined)	49*	0	0	14
CCOc1ccc(C2NC(=S)NC(C)=C2C(=O)OC)cc1OCC (centres undefined)	-17	1	0	-2
Cc1ccc2cc(C#N)c(N3CCCN(C(=O)c4ccco4)CC3)nc2c1C	4	-1	0	4
Cc1cccc(Nc2nc3nonc3nc2Nc2ccccc2I)c1	87*	1	0	10
COC1C(C#CC(C)(C)C)C1(C)C (centres undefined)	9	-1	0	5
CC(C)CNS(=O)(=O)c1ccc(CCC(=O)N2CCN(c3ccc(F)cc3)CC2)cc1	40*	0	0	1
CSc1ccc(C2Nc3ccc(C(=O)c4ccccc4)cc3NC3=C2C(=O)CCC3)cc1 (centres undefined)	43*	0	0	-12
COc1ccc(N=C2NC(=O)/C(=C/c3c(OC)ccc4ccccc34)S2)cc1	36*	-1	0	-2
CCOC(=O)/C=C/C(=O)Nc1sc(C)c(C)c1C(N)=O	11	0	0	15
Cc1ccc2nc(-c3ccc(N)cc3)sc2c1	86*	-7	0	18
CC1CCC(C(C)C)C(OC(=O)CN2C(=O)C3C4c5ccccc5C(c5ccccc54)C3C2=O)C1 (centres undefined)	19	-1	0	0
SMILES	TEAD-YAP block	GPR151 activ	FBW7 activator	MITF inh
CC(=O)Nc1ccc(Nc2nc(Nc3ccccc3)nc3c2ncn3-c2ccccc2)cc1	46*	3	0	2
CC(C)n1cnc2c(NCCCN3CCOCC3)nc(-c3cccc(OC(F)(F)F)c3)nc21	13	-1	0	-15
COc1ccc(S(=O)(=O)Nc2cccnc2)cc1C	16	-1	0	0
CC1=C(C(=O)OCCc2ccccc2)C(c2ccccc2[N+](=O)[O-])C2=C(CCCC2=O)N1 (centres undefined)	48*	-1	0	12
O=C(Nc1cccc2ccccc12)c1cc([N+](=O)[O-])ccc1Cl	60*	2	0	14
COc1cccc(C(=O)Nc2ccc(CC(=O)O)cc2)c1	60*	-1	0	-3
O=C1CCCN1CCCNc1nc(NCCN2CCOCC2)c2ncn(-c3ccsc3)c2n1	43*	0	0	16
COc1cc(/C=C2\N=C(c3ccc(C)cc3)OC2=O)ccc1OCc1ccccc1Cl	-6	-1	0	-1
COc1ccc(C(=O)Nc2cc(Nc3ccccc3C(N)=O)ccn2)cc1	37*	0	0	1
O=C(NCc1cccs1)C1CC12CCN(C(=O)Cc1ccc(-c3ccccc3)cc1)CC2 (centres undefined)	8	1	0	12
O=C(CSc1ccc(Br)cc1)Nc1ccccc1	-20	-2	1	15
CCN1CCN(CC(=O)c2cc(C)n(-c3ccccc3F)c2C)CC1	-36	0	0	62*
O=C1C(Cl)=C(Nc2cccc(O)c2)C(=O)N1c1ccccc1Cl	3	0	0	16
CNC(=O)c1ccccc1Nc1cc(Nc2ccc3c(c2)CC(=O)N3C)ncc1C(F)(F)F	65*	-2	0	-3
CCCNc1nc(Nc2ccncn2)nc2nc[nH]c12	36*	-1	0	16
O=C(COc1ccccc1)Nc1ccc2nn(-c3ccccc3)nc2c1	-11	0	0	-2
Cc1ccc(Oc2cccc(N3C(=O)c4ccc(Oc5cccc(N)c5)cc4C3=O)c2)cc1C	6	0	0	2
Cc1cc(C)c(NC(=O)Nc2ccc(NC(=O)Nc3c(C)cc(C)cc3C)cc2)c(C)c1	15	1	1	14
Cc1ncn(-c2ccc(Nc3ncc4cccc(-c5ccccc5)c4n3)cc2)n1	9	1	-1	6
O=C(Nc1cccc(C(F)(F)F)c1)c1ccc(Cl)c([N+](=O)[O-])c1	62*	-1	0	4
COc1ccc(CC(=O)Nc2cc(NC(=O)c3cccs3)ccc2C)cc1OC	32*	-1	0	17
OC1CCN(Cc2ccc(Cl)cc2)CC1	1	0	0	28
Oc1ccc(Sc2ccc(O)cc2)cc1	-2	0	0	3
C=CCN1C(=O)S/C(=C/c2c(F)cccc2Cl)C1=O	-65	1	0	-8
O=C(NCc1ccccc1)/C(=C\C=C\c1ccccc1)NC(=O)c1ccc([N+](=O)[O-])cc1	56*	-1	0	4
SMILES	TEAD-YAP block	GPR151 activ	FBW7 activator	MITF inh
CC1CCN(Cc2cc(Br)c3cccnc3c2O)CC1	47*	0	-1	69*
O=C(Nc1ccc(S(=O)(=O)N2CCCC2)cc1)C(=O)NC1CCCc2ccccc21 (centres undefined)	7	0	0	7
O=C(Nc1cccc(-n2cnnn2)c1)C1CCCN(Cc2cc3ccccc3o2)C1 (centres undefined)	41*	0	0	3
OCCCNc1ccc2ncc(-c3cccc(Cl)c3)n2n1	53*	0	0	0
CCC(C)(C(=O)NC1CCCC1)N(Cc1ccco1)C(=O)CNC(=O)c1ccccc1 (centres undefined)	10	0	2.3*	7
Cc1cc(S(=O)(=O)O)ccc1N1N=C(C(=O)O)CC1=O	2	0	-2	71*
O=C(COc1ccccc1)Nc1ccccn1	21	-4	0	1
CCOc1ccc(-c2nc(-c3ccccc3)no2)cc1	62*	-3	0	13
COc1cccc(C(=O)NCCCc2ccccc2)c1OC	-28	0	0	20

From PubChem BioAssay
